According to PubChem BioAssay (NCI):
About 83,000 compounds went through this panel and 20% of them were active in at least one assay; those are over-represented in the sample as a whole.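 Results are percent growth after 48 hours of single-concentration exposure. 100 means growth as in untreated cells, lower positive values show inhibition; negative values down to -100 show cell death.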

Experiments:
Test in all cases: NCI-60 one-dose screen, 48 h (100 = growth as untreated, 0 = no growth, -100 = all killed)
Details in all cases: 10 µM unless noted; active means growth percent below 10; inactive means the rest
NCI-H23 lung = test system: NCI-H23 lung
NCI-H226 lung = test system: NCI-H226 lung
NCI-H322M lung = test system: NCI-H322M lung
HOP-62 NSCLC = test system: HOP-62 NSCLC
NCI-H460 lung = test system: NCI-H460 lung
HOP-92 NSCLC = test system: HOP-92 NSCLC
NCI-H522 lung = test system: NCI-H522 lung
A549/ATCC NSCLC = test system: A549/ATCC NSCLC
786-0 renal = test system: 786-0 renal
COLO 205 colon = test system: COLO 205 colon
DU-145 prostate = test system: DU-145 prostate
K-562 leukemia = test system: K-562 leukemia
MALME-3M melanoma = test system: MALME-3M melanoma
RXF 393 renal = test system: RXF 393 renal
SF-268 CNS = test system: SF-268 CNS
SF-295 CNS = test system: SF-295 CNS
SF-539 CNS = test system: SF-539 CNS
UACC-257 melanoma = test system: UACC-257 melanoma
M14 melanoma = test system: M14 melanoma
MDA-MB-231 breast = test system: MDA-MB-231 breast

Measured: growth

CSc1nc2[nH]ncc2c(=O)[nH]1
inactive: NCI-H23 lung 94.8% | NCI-H226 lung 91.4% | NCI-H322M lung 108% | HOP-62 NSCLC 101% | NCI-H460 lung 98.8% | HOP-92 NSCLC 106% | NCI-H522 lung 99.9% | A549/ATCC NSCLC 111% | 786-0 renal 101% | COLO 205 colon 107% | DU-145 prostate 104% | K-562 leukemia 113% | MALME-3M melanoma 101% | RXF 393 renal 92.6% | SF-268 CNS 95.2% | SF-295 CNS 96.2% | SF-539 CNS 96% | UACC-257 melanoma 109% | M14 melanoma 92.1%

CSCC[C@@H]1C(=O)N(C)[C@H](C(C)(C)C)N1C(=O)c1ccccc1
inactive: NCI-H23 lung 101% | NCI-H226 lung 102% | NCI-H322M lung 97.6% | HOP-62 NSCLC 103% | NCI-H460 lung 112% | HOP-92 NSCLC 108% | NCI-H522 lung 107% | A549/ATCC NSCLC 101% | 786-0 renal 106% | COLO 205 colon 113% | DU-145 prostate 106% | K-562 leukemia 114% | MDA-MB-231 breast 111% | RXF 393 renal 111% | SF-268 CNS 94.8% | SF-295 CNS 108% | SF-539 CNS 107% | UACC-257 melanoma 100% | M14 melanoma 105%

CCCOCc1cn[nH]n1
inactive: NCI-H23 lung 107% | NCI-H226 lung 104% | NCI-H322M lung 102% | HOP-62 NSCLC 99.8% | NCI-H460 lung 111% | HOP-92 NSCLC 106% | NCI-H522 lung 99.3% | A549/ATCC NSCLC 96% | 786-0 renal 102% | COLO 205 colon 111% | DU-145 prostate 108% | K-562 leukemia 104% | MDA-MB-231 breast 110% | RXF 393 renal 109% | SF-268 CNS 103% | SF-295 CNS 101% | SF-539 CNS 98.8% | UACC-257 melanoma 94%

N#C/C(=C\NC(=S)N=Nc1c(O)[nH]c2ccccc12)c1nc2ccccc2s1
inactive: NCI-H23 lung 94.7% | NCI-H226 lung 77.6% | NCI-H322M lung 101% | HOP-62 NSCLC 95.4% | NCI-H460 lung 97.4% | HOP-92 NSCLC 83.8% | NCI-H522 lung 82.9% | A549/ATCC NSCLC 90.3% | 786-0 renal 94.8% | COLO 205 colon 106% | DU-145 prostate 113% | K-562 leukemia 101% | MDA-MB-231 breast 87.9% | RXF 393 renal 101% | SF-268 CNS 102% | SF-295 CNS 107% | SF-539 CNS 103% | UACC-257 melanoma 94.9%

Cc1[nH]nc(C(N)=O)c1[N+](=O)[O-]
inactive: NCI-H23 lung 89.2% | NCI-H226 lung 87.6% | NCI-H322M lung 105% | HOP-62 NSCLC 77.5% | NCI-H460 lung 98.9% | HOP-92 NSCLC 84.1% | NCI-H522 lung 106% | A549/ATCC NSCLC 101% | 786-0 renal 103% | COLO 205 colon 102% | DU-145 prostate 103% | K-562 leukemia 126% | MALME-3M melanoma 94% | RXF 393 renal 86.9% | SF-268 CNS 99.4% | SF-295 CNS 99% | SF-539 CNS 93.3% | UACC-257 melanoma 93.7% | M14 melanoma 90.4%

CS(=O)(=O)c1ccc(/C=C\C(=O)O)cc1
inactive: NCI-H23 lung 106% | NCI-H226 lung 96.1% | NCI-H322M lung 108% | HOP-62 NSCLC 99.5% | NCI-H460 lung 94.3% | HOP-92 NSCLC 94% | NCI-H522 lung 99.5% | A549/ATCC NSCLC 106% | 786-0 renal 108% | COLO 205 colon 109% | DU-145 prostate 104% | K-562 leukemia 122% | MDA-MB-231 breast 110% | RXF 393 renal 95.7% | SF-268 CNS 94.1% | SF-295 CNS 103% | SF-539 CNS 91.8% | UACC-257 melanoma 99.7% | M14 melanoma 94.9%

COc1cccc(N=CNc2cccc(OC)c2)c1
inactive: NCI-H23 lung 98.3% | NCI-H226 lung 99.7% | NCI-H322M lung 96% | HOP-62 NSCLC 103% | NCI-H460 lung 109% | HOP-92 NSCLC 93.5% | NCI-H522 lung 85.6% | A549/ATCC NSCLC 92.4% | 786-0 renal 98.8% | COLO 205 colon 107% | DU-145 prostate 107% | K-562 leukemia 66% | MDA-MB-231 breast 91.9% | RXF 393 renal 105% | SF-268 CNS 105% | SF-295 CNS 112% | SF-539 CNS 98.3% | UACC-257 melanoma 106% | M14 melanoma 104%

O=C(O)c1ccc([N+](=O)[O-])cc1S(=O)(=O)O
inactive: NCI-H23 lung 104% | NCI-H226 lung 104% | NCI-H322M lung 113% | HOP-62 NSCLC 107% | NCI-H460 lung 105% | HOP-92 NSCLC 119% | NCI-H522 lung 101% | A549/ATCC NSCLC 97.2% | 786-0 renal 102% | COLO 205 colon 112% | DU-145 prostate 104% | K-562 leukemia 107% | MALME-3M melanoma 108% | RXF 393 renal 114% | SF-268 CNS 98% | SF-295 CNS 102% | SF-539 CNS 107% | UACC-257 melanoma 100% | M14 melanoma 108%

CN(C)c1ccc(/C=C/C(=O)c2ccc(NC(N)=O)cc2)cc1
inactive: NCI-H23 lung 96.9% | NCI-H226 lung 104% | NCI-H322M lung 97% | HOP-62 NSCLC 94.1% | NCI-H460 lung 102% | HOP-92 NSCLC 103% | NCI-H522 lung 95.3% | A549/ATCC NSCLC 84.5% | 786-0 renal 97.1% | COLO 205 colon 112% | DU-145 prostate 98.8% | K-562 leukemia 64.6% | MALME-3M melanoma 82.3% | RXF 393 renal 107% | SF-268 CNS 99% | SF-295 CNS 98.8% | SF-539 CNS 81.1% | UACC-257 melanoma 89.9% | M14 melanoma 86.8%
